Values without a mark were called inactive. Activity calls are given as the source filed them. Cut-off read from the data, not from the text of the source: active = inhibition above about 36%; inactive = the rest.

In the experiment the test system is transactivating tegument protein VP16 (Human herpesvirus 1). Put plainly: compounds suppressing VP16-driven luciferase signal – cell-based, luminescence, single concentration, counter-screen for SRC2 inhibitor project (AID 652007). Particulars: cell-based VP16 transactivation luciferase reporter, at 8.9 µM, active compounds read high. (In general: A counterscreen serves to expose hits that act by an unwanted route or on another target.)
What is called inhibition is the relative decrease from the control value, in per cent. On to `Cc1cc(C(=O)CN2C(=O)c3ccccc3S2(=O)=O)c(C)n1C(C)C`, for which the inhibition is 29.6%.
On to `O=C(CCCN1C(=O)/C(=C/c2ccccc2Cl)SC1=S)NNC(=O)c1ccncc1`, for which the inhibition is 40.6% (active).
As for `Cc1ccc2nc(C(F)(F)F)c(C#N)c(N)c2c1`, the inhibition was 1.92%.
With `CCCC(=O)N1CCN(c2ccc(NC(=O)c3cc4ccccc4o3)cc2Cl)CC1`, the inhibition was 35.5% (active).
With `O=C(CCCN1C(=O)/C(=C/c2ccccc2Cl)SC1=S)NNC(=O)c1ccc(Cl)cc1Cl`, the inhibition was 76.7% (active).
As to `c1cc2c(cc1C1=NNC(=NC3CC3)SC1)OCCO2`, the inhibition is 59.7% (active).
To `O=C1C=CC(=C(c2ccc(O)cc2)c2ccc(O)cc2)C=C1` belongs 26.8%; to `CC1=C(C(=O)OCc2ccc3c(c2)OCO3)C(c2ccc(Cl)cc2)NC(=O)N1` (stereo unspecified), 29.9%; to `COc1ccc(-c2cc3nc(C)n(N)c(=O)c3s2)cc1`, 72% (active).
On to `COc1ccc(-c2cc(=O)oc3c(C)c(O)ccc23)cc1`, for which the inhibition was -7.99%.
To `O=C(CCl)N(C1CCCC1)C1CCS(=O)(=O)C1` (stereo unspecified) belongs 30.6%; to `O=[N+]([O-])c1ccc2ncnc(N3CCN(Cc4ccc5c(c4)OCO5)CC3)c2c1`, 8.73%.
Take `CCOc1ccc(/C=C2\SC(=S)N(CCC(=O)O)C2=O)cc1`: the inhibition was -7.9%.
For the compound `CCCN(CC(=O)Nc1ccccc1C)C(=O)CCl`, the inhibition was 65.6% (active).
As to `Cc1nn(C(C)(C)C)c(C)c1/C=N/OC(=O)Nc1ccc(Cl)c(Cl)c1`, the inhibition was 63% (active).
With `C=CCN(CC=C)c1ncnc2[nH]ncc12`, the inhibition is -8.17%.

For the origin of these results see PubChem BioAssay.
